In PubChem BioAssay one finds composite z-score and z-score data, which are given here for 12 compounds.

Experiment [1] relates to Human papillomavirus type 1a protein E7 (residues 44-93). Description: HPV1a E7 fragment binders on microarrays, primary screen, biochemical, small-molecule microarray, residues 44-93, 635 nm fluorescence (AID 1108).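 Note: E7 fragment applied at 1 µg/mL in TBST for 1 h at 4 C; score combines spot fluorescence with its signal to noise ratio.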 As to conditions: small-molecule microarray binding, fluorescence 635 nm; higher = more signal.
The nature of experiment [2]: modulators of HCV replicon luciferase signal, primary screen, HCV replication inhibitor project, Huh7 cells, luciferase reporter (AID 1109).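 Note: huh7 hepatoma cells harbouring a luciferase neomycin HCV replicon reporter; luciferase luminescence as measure of HCV replicon replication; test concentration not given here.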 The note with it: 48 h, higher = more signal. (In general: Replicon systems follow genome replication, usually without infectious particles.)
Experiment [3] addresses Left-right determination factor 2 (Homo sapiens) (UniProt O00292). Description: LEFTY2 binders on small-molecule microarrays, primary screen, biochemical, small-molecule microarray, 635 nm fluorescence scan (AID 1110). As to conditions: LEFTY2 binding, higher = more signal.
Experiment [4] concerns the target Calmodulin-1 (Homo sapiens) (UniProt P0DP23). Description: CALM1 binders on microarrays, EGTA buffer, profiling panel, biochemical, small-molecule microarray, Cy5-labelled CALM1 (AID 1111).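 Note: labelled calmodulin applied in Tris saline Tween buffer holding calcium plus EGTA and DTT.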 As to conditions: Cy5-CALM1 binding fluorescence, higher = more signal.
Experiment [5] shares this target. Nature of the experiment: calcium-bound CALM1 binders on microarrays, profiling panel, artefact control for SMM control-protein annotation, biochemical, small-molecule microarray, Cy5-labelled CALM1, plus calcium (AID 1112).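 Note: score merges spot fluorescence with signal to noise from triplicate slides.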 As to conditions: Cy5-CALM1 binding fluorescence, higher = more signal.
The nature of experiment [6]: small-molecule microarray binders of probe aWnt5a, primary screen, biochemical, biotinylated probe, 635/667 nm fluorescence (AID 1113).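 Note: score merges 667 nm fluorescence intensity with signal-to-noise per printed feature.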 As to conditions: higher = more signal.
Experiment [7] in a line: small-molecule microarray binders of probe aShh, primary screen, biochemical, biotinylated probe, 635/667 nm fluorescence (AID 1114).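 Note: probe is biotin-labelled aShh protein from a stem cell growth factor screen; measures binding of labelled protein to compounds printed on the slide; score merges feature fluorescence at 667 nm with signal-to-noise.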 The note with it: higher = more signal.
The nature of experiment [8]: small-molecule microarray binders of probe aNog, primary screen, biochemical, biotinylated probe, 635/667 nm fluorescence (AID 1115).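 Note: probe is biotinylated aNog protein used at 0.15 µg/mL for 1 h at 4 C; z-score combines 667 nm fluorescence of each spot with its signal to noise.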 As to conditions: higher = more signal.
Experiment [9] deals with Torsin-1A-interacting protein 1 (Homo sapiens) (UniProt Q5JTV8). Description: LAP1 binders from COS7 cell lysate, primary screen, small-molecule microarray, 635/667 nm fluorescence (AID 1116). As to conditions: COS7-hLAP1 lysate binding, 635 nm fluorescence, higher = more signal.
Experiment [10] has as its target Alpha-bungarotoxin (Bungarus multicinctus) (UniProt P60615). Description: alpha-bungarotoxin binders on microarray, profiling panel, artefact control for SMM control protein annotation, biochemical, small-molecule microarray, Alexa647 label, 635/667 nm fluorescence (AID 1117). The note with it: alpha-BTX-A647 binding fluorescence, higher = more signal.

Alpha-bungarotoxin (Bungarus multicinctus), sequence (P60615 whole entry, looked up): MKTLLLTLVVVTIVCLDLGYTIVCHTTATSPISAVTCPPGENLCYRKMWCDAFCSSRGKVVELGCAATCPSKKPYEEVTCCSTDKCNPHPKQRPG
Left-right determination factor 2 (Homo sapiens), sequence (O00292 whole entry, looked up): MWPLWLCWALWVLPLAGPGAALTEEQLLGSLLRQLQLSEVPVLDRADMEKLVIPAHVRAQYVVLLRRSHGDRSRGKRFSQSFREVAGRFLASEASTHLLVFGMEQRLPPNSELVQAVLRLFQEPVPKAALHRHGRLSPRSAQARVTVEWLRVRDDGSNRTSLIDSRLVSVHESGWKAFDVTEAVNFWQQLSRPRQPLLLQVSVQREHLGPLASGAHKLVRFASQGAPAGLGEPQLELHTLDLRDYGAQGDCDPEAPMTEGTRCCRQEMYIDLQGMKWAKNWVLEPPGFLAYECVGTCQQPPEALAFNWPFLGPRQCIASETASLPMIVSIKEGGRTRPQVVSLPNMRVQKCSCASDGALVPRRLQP
Torsin-1A-interacting protein 1 (Homo sapiens), sequence (Q5JTV8 whole entry, looked up): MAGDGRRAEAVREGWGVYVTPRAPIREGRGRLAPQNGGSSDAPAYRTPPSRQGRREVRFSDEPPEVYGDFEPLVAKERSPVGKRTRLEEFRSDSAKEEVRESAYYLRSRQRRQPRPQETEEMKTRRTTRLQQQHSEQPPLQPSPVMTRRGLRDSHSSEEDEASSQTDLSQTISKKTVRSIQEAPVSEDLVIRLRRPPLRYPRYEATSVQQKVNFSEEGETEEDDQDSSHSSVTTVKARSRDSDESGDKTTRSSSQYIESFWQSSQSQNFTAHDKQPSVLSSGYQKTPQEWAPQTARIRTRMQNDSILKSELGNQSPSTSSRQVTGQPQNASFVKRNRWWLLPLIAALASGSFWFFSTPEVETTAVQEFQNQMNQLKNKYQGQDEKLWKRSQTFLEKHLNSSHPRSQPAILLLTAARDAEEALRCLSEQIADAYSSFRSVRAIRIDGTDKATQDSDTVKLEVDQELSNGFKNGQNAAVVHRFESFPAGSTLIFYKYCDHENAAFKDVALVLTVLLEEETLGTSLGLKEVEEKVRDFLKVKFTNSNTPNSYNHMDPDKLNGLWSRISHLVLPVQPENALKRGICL

Consider `C[C@H]1C2[C@H](Cc3ccccc3)NC(=O)[C@]23C(=O)N[C@H](Cc2ccccc2)C(=O)N2CCC[C@H]2C(=O)NC/C=C\C/C=C/C3[C@@H]2O[C@]12C` (stereo not given in full), for which the composite z-score is -0.355 in experiment [1]; 0.203 in [3]; -0.404 in experiment [4]; -0.863 in experiment [5]; -0.0165 in experiment [6]; -0.0146 in experiment [7]. The composite z-score in experiment [8] is -0.0003; in experiment [9], 0.0015; in experiment [10], 1.18. Further, the z-score in experiment [2] is 0.255.

As for `O=C1C[C@@](C(=O)NCC(F)(F)F)(c2ccc([N+](=O)[O-])cc2)[C@@H](c2ccc(CO)cc2I)N1C1CCCCC1`, the composite z-score was 1.47 in experiment [1]; 0.386 in experiment [3]; 0.511 in experiment [4]; 0.074 in [5]; -0.0758 in experiment [6]; -0.181 in experiment [7]. The composite z-score in experiment [8] came to 0.437; in experiment [9] it was 1.62; in experiment [10] it was 0.0759. In experiment [2], the z-score is -2.54.

For the compound `CO[C@H]1O[C@H](CO)[C@@H](OC(=O)Nc2ccccc2)[C@H](OC(=O)Nc2ccccc2)[C@@H]1OC(=O)Nc1ccccc1`, the composite z-score in [1] is 1.39; in experiment [3], 0.179; in experiment [4], 0.928; in [5] it was -0.136; in experiment [6], 0.111; in [7], -0.0793. The composite z-score is -0.541 in [8], 0.835 in experiment [9] and 0.796 in [10]. This compound also registered a z-score in experiment [2] of -1.93.

For `CCC(CC)C(O)C1C=CC2C(=O)NC(=O)C2N1Nc1ccc(Cl)cc1Cl` (stereo not given), the composite z-score in [1] was 0.672; in experiment [3] it was -0.46; in [4] it was 1.93; in experiment [5] it was 1.15; in experiment [6], -0.12; in [7] it was 0.234. In addition, the results for the composite z-score in experiment [8], in experiment [9] and in experiment [10] were -0.452, 0.247 and 1.05, respectively. The compound further had a z-score in experiment [2] of -0.759.

On to `COc1ccc(CCNC(=O)[C@@]2(Sc3ccc(C)cc3)CC(=O)N(C3Cc4ccccc4C3)[C@@H]2c2ccc(CO)cc2I)cc1`, for which the composite z-score in [1] was 0.615; in experiment [3], -0.911; in experiment [4], 0.113; in experiment [5], 0.795; in [6], -0.0398; in experiment [7] it was -0.0234. The composite z-score in [8] turned out to be 0.136; in [9], 0.548; in experiment [10], 1.59. For the same compound, in experiment [2], the z-score was -2.48.

For `CC(C)C[C@@H]1NC(=O)[C@H](C(C)C)NC(=O)[C@@]23C(=O)N[C@@H](Cc4ccccc4)C2[C@H](C)[C@@]2(C)O[C@H]2C3/C=C/CC/C=C/CNC1=O` (stereo not given in full), the composite z-score is 1.35 in experiment [1]; 0.413 in experiment [3]; -0.245 in [4]; -0.736 in experiment [5]; -0.117 in experiment [6]; -0.283 in [7]. Besides, the composite z-score in [8] was -0.397; in experiment [9], 0.268; in experiment [10], 0.705. The compound also yielded a z-score in experiment [2] of -1.41.

For `O=C1C2C=CC(C(O)CCc3ccccc3)N(Nc3ccccc3F)C2C(=O)N1c1ccccc1` (stereo not given), the composite z-score in experiment [1] is 1.29; in experiment [3] it was -0.208; in experiment [4], 0.611; in [5], 0.11; in experiment [6], 0.229; in [7], 0.13. Moreover, the composite z-score in experiment [8] was 1.03; in [9], 1; in experiment [10], 0.324. The same compound displayed a z-score in [2] of -0.83.

With `C=C(C)[C@@H]1CC=C(C(O)C2C=CC3C(=O)N(C)C(=O)C3N2Nc2ccccc2)CC1` (stereo not given in full), the composite z-score is 1.35 in experiment [1]; 0.658 in experiment [3]; -0.27 in experiment [4]; -0.74 in [5]; 0.0004 in experiment [6]; -0.142 in [7]. The composite z-score in experiment [8] is -0.144; in [9], 0.296; in [10], 0.429. This compound also displayed a z-score in experiment [2] of -0.626.

For `COc1cccc(-c2cccc(=O)o2)c1`, the composite z-score in [1] is -1.17; in [3], 0.361; in experiment [4], -0.753; in experiment [5], -0.454; in experiment [6], 0.153; in [7], 0.475. For the same compound, the composite z-score in [8] turned out to be 0.192; in experiment [9], 0.628; in [10] it was 0.141. This compound had a z-score in experiment [2] of 0.473.

On to `COCCOC(=O)N1C(=O)[C@@]2(c3ccccc31)[C@H](c1ccc(O)cc1)N1[C@H](c3ccccc3)[C@H](c3ccccc3)OC(=O)[C@H]1[C@@H]2C(=O)Nc1nc2ccccc2s1`, for which the composite z-score is 1.19 in experiment [1]; 0.118 in experiment [3]; 1.29 in experiment [4]; 0.501 in experiment [5]; -0.0276 in experiment [6]; 0.249 in [7]. Further, the composite z-score in experiment [8] turned out to be 0.0308; in experiment [9], 1.33; in experiment [10], 1.87. Moreover, in [2], the z-score was -0.993.

Regarding `CCCC[C@H]1OB(O)C[C@H]2C1=C(COC)Cn1c(=O)n(-c3ccccc3)c(=O)n12`, the composite z-score in experiment [1] is 0.039; in experiment [3], 0.358; in experiment [4], -0.215; in experiment [5] it was -0.421; in experiment [6] it was -0.0792; in [7], -0.0977. For the same compound, the composite z-score amounted to 0.445 in experiment [8], 0.0892 in experiment [9] and 0.0547 in experiment [10]. In experiment [2], this compound gave a z-score of -0.673.

As for `COCCOC(=O)N1C(=O)[C@@]2(c3cc(C#CCCO)ccc31)[C@H](C(=O)N1CCCCCCC1)[C@H]1C(=O)O[C@H](c3ccccc3)[C@H](c3ccccc3)N1[C@@H]2c1ccc(OCCO)cc1`, the composite z-score in experiment [1] turned out to be 1.39; in [3], 1.01; in experiment [4], 2.13; in experiment [5], 1.05; in experiment [6] it was 0.933; in [7] it was 0.953. For the same compound, the values for the composite z-score in experiment [8], in experiment [9] and in [10] were 1.99, 3.97 and 2.01, respectively. Further, in [2], the z-score was -0.616.
